High-throughput results as filed in PubChem BioAssay.
Rows were chosen to be rich in hits. Some 7.1% of all compounds tested hit in one or more screens of this group.
SW480 rereplic: DNA re-replication induction in SW480 cells | SW480 DNA re-replication, Hoechst DNA content imaging, 48 h | Potency, µM (series often up to 46.1 µM), hits mostly activators | 340,000 tested, 1.8% active | AID 624297; further: nearly all actives have a fitted effect of over 55% in size
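Cells (250 per well) received 23 nL compound or DMSO by pin tool and were kept 48 hr at 37 C, 5% CO2. Nuclei were then stained with Hoechst for 40 min and scanned for DNA content.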
MCF10A rerep: DNA re-replication induction in MCF 10a cells | MCF 10A DNA re-replication, Hoechst nuclear intensity, 48 h | Potency, µM (doses to about 46.1 µM), usual class: activators | 350,000 tested, 2.9% active | AID 624296; further: nearly all actives have a fitted effect of over 50% in size
ATXN2 expr inh: reduces ATXN2 reporter expression in HEK-293 cells; HEK-293 ATXN2-luciferase reporter, luminescence, 24 h; Potency, µM (highest dose often 57 µM), actives largely listed as inhibitors; 360,000 tested, 0.72% active; AID 1745845; further: nearly all actives have a fitted effect of over 55% in size
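ATXN2-luciferase reporter cells (luciferase flanked by upstream and downstream ATXN2 gene portions) were treated 24 h at 37 °C with compounds at up to 57 uM. SteadyGlo luminescence gave expression; GF-AFC fluorescence gave viability.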
PINK1 modulator: PINK1 expression modulation | Potency, µM (titrated, usually from 76.6 µM), usual class: activators | 410,000 tested, 0.2% active | AID 624263 | PINK1 immunofluorescence, high-content cytometry, 24 h; active means well fitted activation curve with a large enough effect; inconclusive means small, poorly fitted or top-dose-only effect; cell line not stated here; further: nearly all actives have a fitted effect of over 65% in size
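A stable cell line was treated with compounds at 5 concentrations for 24 hours, with CCCP as control. PINK1 levels and mitochondrial localization were measured by immunofluorescence with mitochondrial, cell and nuclear markers after fixation, read by laser-scanning cytometry.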
S2 tox: viability counter-screen for ATXN expression inhibitors; S2 cells (HEK-293 line with an ATXN2-luciferase reporter) viability, CellTiter-Fluor protease fluorescence, 24 h; Potency, µM (highest dose often 56.7 µM), most hits filed as cytotoxic; 400,000 tested, 0.49% active; AID 651635; further: nearly all actives have a fitted effect of over 40% in size
IL1B secr inh: inhibitors of inflammasome signaling (IL-1 beta secretion) | THP-1 LPS/ATP IL-1B secretion, AlphaLISA, 16 h; hits give low values | AID 743279 | 360,000 tested, 4.7% active | activity change, % at 57.5 µM; in the data active means activity change below about -50%; inconclusive means mostly about -30% to -49%
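Secreted IL-1B measured by AlphaLISA bead assay after 16 h compound exposure of THP-1 cells; compounds (final up to 57.5 uM) added 1 h before LPS (250 ng/mL) and ATP (1.25 mM) stimulation; lower signal means less secretion.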
Numbers stand for hits; 0 = inactive; ? = inconclusive; - = not tested or not shown; [ ] = dose if it differs, or a comment. Unless noted, the call rests on the fitted dose curve; in most records, active means well fitted curve in the direction sought with a large enough effect; inconclusive means small, poorly fitted or top-dose-only effect, or another doubt; inactive means no such curve, though single readings can be large; an effect the other way counts as inactive or inconclusive.

SMILES	SW480 rereplic	MCF10A rerep	ATXN2 expr inh	PINK1 modulator	S2 tox	IL1B secr inh
CC1C(=O)N(Cc2cn(CCC3OCCCO3)nn2)CCS(=O)(=O)N1Cc1ccc(-c2ccc(Cl)c(Cl)c2)cc1 (centres undefined)	-	-	25.1µM	0	25.1µM	0
Cc1ccc([N+](=O)[O-])cc1N=Nc1c(-c2ccc([N+](=O)[O-])cc2)[nH]n(C(N)=S)c1=O	0	0	?	2.8µM	?	?
CC(NC(=O)C1CCOCC1)c1nnc2n1CCN(Cc1ccc3cccnc3c1)CC2 (centres undefined)	-	-	-	0	0	-
CCCCn1cnc2c(oc3nc4c(cc32)CCCC4)c1=O	?	0	-	0	0	-60
CC(C)C(c1nnnn1Cc1ccccc1)N(CCCO)Cc1cc2cc3c(cc2[nH]c1=O)OCO3 (centres undefined)	0	0	0	0	0	-59.7
N#Cc1c(NC(=O)c2ccc([N+](=O)[O-])o2)sc2c1CCC2	10µM	21µM	?	?	?	-94
Cc1ccsc1CCN1C(=O)N(c2ccc(F)cc2)C(=O)C1CC(=O)Nc1ccccc1 (centres undefined)	-	-	0	0	?	-
N#Cc1c(NC(=O)CS(=O)(=O)c2ccc(Cl)cc2)sc2c1CCCCC2	-	-	-	0	-	-
N#C/C(=N\Nc1cccc(Cl)c1)C(=O)c1ccccc1	0	?	0	25µM	?	0
COc1cc(=O)n2c(c1C(=O)N(C)Cc1nccs1)CCN(Cc1cc(C)cc(C)c1)CC2	-	-	-	0	0	-
Cc1cc(Br)ccc1NC(=O)COC(=O)c1ccccc1OCC(N)=O	-	-	-	0	-	-
Cc1ccc(N2CC(C(=O)N3CCC(C(=O)Nc4ccc(Br)cc4)CC3)CC2=O)cc1 (centres undefined)	0	0	?	0	0	-61
Oc1[nH]c2ccccc2c1N=Nc1nc2ccccc2s1	0	0	0	0	0	0
Cn1nnc2c(NCc3ccco3)ncnc21	-	-	-	0	-	-
CCOc1ccc(OCC(=O)Nc2cc(Cl)ccc2-n2cncn2)cc1	-	-	-	0	0	0
COc1ccccc1CNC(=O)CSc1ncc(S(=O)(=O)c2ccc(C)c(Cl)c2)c(=O)[nH]1	-	-	0	0	0	-
COc1ccc(S(=O)(=O)Nc2cccc(C(C)=O)c2)cc1Br	0	0	0	0	0	-71
Cc1cc(C)c(C#N)c(SCC(=O)c2ccc(Cl)cc2Cl)n1	0	0	0	?	0	-93.5
Cc1ccc2nc(/N=C(\N)NC(=O)NC3CCCCC3)nc(C)c2c1	?	?	?	?	28.2µM	-55.4
CC(=O)c1sc(-c2ccccc2)cc1NS(=O)(=O)c1ccc(C)cc1	?	12µM	0	0	0	0
COc1ccccc1CN1C(=O)C(C)ON=C1c1ccccc1F (centres undefined)	-	-	0	0	0	0
CN1CCc2c(sc(NC(=O)c3ccc([N+](=O)[O-])o3)c2C(N)=O)C1	1.5µM	?	?	0	?	-98
Cc1cc(N)c2cc(NC(=O)/C=C/c3ccccc3Cl)ccc2n1	?	?	-	0	8.9µM	-65
Cc1ccc(CSc2nc3ccncc3n2Cc2nc(-c3ccccc3C)oc2C)cc1	-	-	0	?	?	-
O=C(c1ccc2c(c1)N(Cc1cccc(Cl)c1)C(=O)c1ccccc1S2(=O)=O)N1CCC(Cc2ccccc2)CC1	-	-	-	0	-	-
SMILES	SW480 rereplic	MCF10A rerep	ATXN2 expr inh	PINK1 modulator	S2 tox	IL1B secr inh
Nc1c(Cl)cc2c(c1Br)Cc1ccccc1-2	0	0	0	0	0	0
O=C(O)/C=C/C(=O)Nc1ccccc1C(=O)OCC(=O)c1ccc2c(c1)OCCO2	0	?	0	0	0	-75
COc1ccc2[nH]c3c(c2c1)CCN1C(=O)C(CC(=O)NCC24CC5CC(CC(C5)C2)C4)C[C@H](C(=O)N2CCCCC2)[C@@]31C (some centres undefined)	0	?	0	0	0	-64
COCCn1c(C)cc(C(=O)CSc2nnc3ccccn23)c1C	0	0	7.08µM	0	0	0
Cc1ccc(NC(=O)Cn2c(=O)n(-c3ccc(Cl)c(Cl)c3)c(=O)c3c(C)c(C)sc32)c(C)c1	-	-	0	0	0	-
O=C(/C=C/c1ccccc1)Nn1c(-c2cccs2)nc2ccccc2c1=O	?	0	0	0	0	0
Cc1cc(C)nc(NC(=NCCc2c[nH]c3ccccc23)NC(=O)Nc2ccccc2)n1	?	25.9µM	0	0	0	0
COC(=O)C1CCCCN1Cc1ccc2c(c1)CN(C(=O)c1ccc(C)s1)CCO2 (centres undefined)	-	-	-	0	0	-
COc1cccc(CNC(=O)c2ccc3c(c2)N(Cc2ccc(F)cc2Cl)C(=O)c2ccccc2S3)c1	-	-	-	0	-	-
CC1(C)Cc2c(c(N3CCOCC3)nc3sc4c(NCCN)ncnc4c23)CO1	?	?	0	0	0	0
CN(C)/C=C/c1onc(-c2ccccc2Cl)c1C#N	0	18µM	0	0	0	0
Cc1ccccc1NC(=O)CSc1nc2ccc(NC(=O)COc3ccccc3F)cc2s1	-	-	17.8µM	0	?	-
NS(=O)(=O)c1ccc(CCNC(c2ccccc2)c2ccccc2)cc1	0	?	0	0	0	0
O=c1c2oc3nc4c(cc3c2ncn1CCCc1ccccc1)CCCC4	0	0	0	0	0	-53
CCN(CC)S(=O)(=O)c1cccc(C(=O)Nc2cc(C)on2)c1	0	0	0	0	0	0
C=C1C(=O)O[C@H]2C[C@]3(C)C([C@@H](OC(=O)/C(C)=C/C)[C@H]12)[C@](C)(O)CC[C@H]3O (some centres undefined)	0	0	-	0	?	-58.2
COc1cccc(/C=N/Nc2nc3ccccc3n3cnnc23)c1O	?	?	?	0	0	-112
